Measured values taken from PubChem BioAssay AID1236 (Emory University Molecular Libraries Screening Center, 2008).
The whole screen tested about 220,000 compounds, of which about 800 (0.36%) were called active.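 How the source made its calls: active means inhibition above about 50% (limit read from the data); inactive means the rest.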 The entries come from a sample that favours actives as a whole.

Tested on: calpain II (m-calpain), Sus scrofa
Assay: m-calpain protease activity blockers – biochemical, fluorogenic peptide substrate, 1536-well, primary screen (AID 1236)
Conditions: purified calpain II, 30 min, at 16 µM, hits give high values

inhibition, inactive:
NC(N)=N/N=C/c1ccc(Cl)c([N+](=O)[O-])c1 -20%
CCOc1c(Cl)cc(/C=N/O)cc1OC -1.32%
CCN(CC)CCNC(=O)CCCCCn1c(=O)[nH]c2cc(C(=O)OC)ccc2c1=O -103%
NCCCC[C@@H]1NC(=O)[C@H](CCC(=O)O)NC(=O)c2cc([N+](=O)[O-])cc(I)c2NCC[C@@H](C(N)=O)NC1=O -13.1%
COc1ccc(-c2nnc3ccc(SCc4ccccc4)nn23)cc1 -6.26%
COc1ccc(/C=N/NC(=O)c2ccc(Cl)cc2)cc1COC(C)=O 38.9%
COc1cc(-n2c(C)nc3cc(C(=O)NCc4ccco4)ccc32)cc(OC)c1OC 8.54%
CCS(=O)(=O)c1cc([N+](=O)[O-])c(Sc2ccccc2N)s1 3.47%
Nc1c(Cl)cc(S(N)(=O)=O)cc1S(N)(=O)=O -2.3%
COc1cc(N/C=C2\CC(=O)NC(C)=C2C#N)cc(OC)c1OC -145%
COc1cccc2cc(S(=O)(=O)c3ccc(C)cc3)/c(=N/NS(=O)(=O)c3ccc(C)cc3)oc12 -24.9%
CNc1nc(SC)nc(N(C#N)CC(=O)OC)n1 -4.33%
CC(C)(C)c1cc(C(=O)NN)n(Cc2ccc(Cl)cc2Cl)n1 17.2%
O=C(COC(=O)c1ccc(Cl)nc1)NCc1cccs1 13.2%
CC(O)C(NS(=O)(=O)c1ccc(Cl)cc1)C(=O)OCc1cc([N+](=O)[O-])cc2c1OCOC2 (stereo not given) -6.26%
O=C(NC(=S)Nc1cccc2c(O)cccc12)c1cccc(Br)c1 -4.46%
O=C(c1cccc(S(=O)(=O)Nc2ccccc2Cl)c1)N1CCN(C(=O)c2ccco2)CC1 10.2%
Cc1ccc(OCCCn2c(=O)oc3ccccc32)cc1 21.8%
O=C(O)C1=C[C@H](c2cccs2)C[C@H](OCCCCO)O1 -6.55%
NCCCCCC(=O)N/N=C/c1ccc2nccnc2c1 -3.28%
Cc1cc(C(=O)OCC(=O)c2c(N)n(C)c(=O)n(C)c2=O)c(C)o1 32.4%
CC(C)CNC(=S)NC(=O)c1ccc(Cl)cc1 11.4%
COc1ccccc1NC(=O)c1c(Br)cnn1C -19.7%
O=P(O)(CP(=O)(c1ccccc1)c1ccccc1)c1ccccc1O -11.7%
CC(=O)c1ccc(NC(=O)N[C@@H](Cc2ccccc2)C(=O)O)cc1 5.25%
O=C(Oc1cccnc1)c1cc2ccccc2oc1=O -6.4%
Cc1cccc(N(C)C(=O)c2cc3c(=O)[nH]c4ccc(C)cc4c3s2)c1 -47.9%
C=CCn1c(SCc2cccc(F)c2)nc2cc(C(=O)N3CCC(C(N)=O)CC3)ccc2c1=O -22.9%
COc1ccc(C)cc1NC(=O)c1ccc(-c2ccc(C(C)=O)cc2)o1 -135%
O=C1Nc2ccc([N+](=O)[O-])cc2C1=Nc1cccc(CO)c1 21.2%
S=C(NCCc1ccccc1)Nc1ccccc1 16%
CCCc1cc(-c2n[nH]c(=S)n2CC)c2ccccc2n1 -40.7%
CCOC(=O)CN/C=C(\C#N)c1ccc(F)cc1 -15.5%
COc1ccc(CN2CCN(Cc3cn(C)nc3-c3ccccc3)CC2CCO)c(C)c1C (stereo not given) -24.9%
S=c1[nH]nc(Nc2ccccc2)s1 31.7%
O=C(Cn1nnc(-c2ccccc2)n1)NCc1ccccc1 8.33%
COCCN(Cc1cc2cc3c(cc2nc1Cl)OCO3)C(=O)c1cccc(C)c1 24.9%
Cc1ccc(NN=C2C(=O)OC(C)(C)OC2=O)c(C)c1 6.22%
CCN(CC(=O)NCCc1ccccc1)S(=O)(=O)c1ccccc1 13.4%
O=c1cc(O)c(-c2cccc(C(F)(F)F)c2)c(Cl)[nH]1 27.3%
S=c1[nH]nc(-c2cccs2)n1/N=C/c1cn(-c2ccccc2)nc1-c1ccc(Cl)cc1 -33.4%
CCOc1cc(/C=N/NC(=O)OC)ccc1OCCSc1ccc(Cl)cc1 -7.99%
CCOc1cc(/C=N/O)cc(Br)c1OC 2.94%
Oc1c(Br)cc(/C=N/NC(=S)NCC2CCCO2)cc1Br (stereo not given) -20.7%
O=c1cc(CSc2ccc(Cl)cc2)nc(N2CCOCC2)[nH]1 -33.8%
Cc1cc(-c2ccc(/C=N/n3cnnc3)o2)c([N+](=O)[O-])cc1C 34.4%
CNC(=O)c1csc(Cc2c(Cl)sc3ccc(Cl)cc23)n1 0.86%
Nc1nc(-c2sc3nc4c(cc3c2N)CCCC4)nc(N2CCOCC2)n1 -253%
Cc1nc(-c2ccccc2)sc1C(=O)/C=C/c1ccccc1 -0.94%
Cc1csc(NC(=O)c2ccc(-c3ccc(Cl)cc3Cl)o2)n1 -95.3%
CC1CN/C(=C\C(=O)c2ccc(Br)cc2)C(=O)N1 (stereo not given) 14.4%
NC(=O)CC[C@@H]1NC(=O)[C@H](CO)NC(=O)c2cc([N+](=O)[O-])cc(I)c2NCC[C@@H](C(N)=O)NC1=O -33.7%
O=[N+]([O-])c1ccc(N2CCSCC2)cc1O 2.99%
CC(C)Cc1nnc(NC(=O)CCC(=O)Nc2ccc3cn[nH]c3c2)s1 -10.5%
CCOC(=O)CN(C)S(=O)(=O)c1ccc(-c2cc(C(=O)OC)sc2C(F)(F)F)cc1 17.5%
CCOc1ccc(/C=N/OCC(=O)NCc2cccs2)cc1 3.21%
Cc1nn(Cc2ccc(F)cc2)c(C)c1NC(=O)c1cccnc1Cl 7.19%
COC/C=C/C1=CC2=CC(=O)C(C)(OC(=O)CCC(=O)OC)C(=O)C2=CO1 (stereo not given) -93.8%
CCn1c(SCC(=O)Nc2ccc(S(=O)(=O)Nc3onc(C)c3C)cc2)nnc1-c1ccccc1 -78.3%
CCOC(=O)c1cc2c(=O)n3ccccc3nc2n(CC(C)C)c1=NC(=O)c1c(-c2c(F)cccc2Cl)noc1C -60.6%
CC(=O)N1C(C)c2ccccc2C(C)(C)CC12CCCCC2 (stereo not given) 10.1%
Nc1ccc(Cl)c(S(=O)(=O)Nc2ccccc2Cl)c1 -15%
Cc1cccc2cc3c(N)c(C(=O)N4CCCc5ccccc54)sc3nc12 -64.7%
O=C(CCS(=O)(=O)Cc1ccccc1)Nc1ccc2c(c1)OCCO2 -23.4%
COC(=O)CCCC1=CC2=CC(=O)C(C)(OC(=O)c3cccs3)C(=O)C2=CN1c1cccc(C#N)c1 (stereo not given) -53.3%
COc1ccc(Cl)cc1C(=O)Nc1ccc(N(C)C(C)=O)cc1 -12.6%
O=C(CN(c1cccc(Cl)c1)S(=O)(=O)c1ccccc1)NN=C1CCCC1 -9.25%
COc1ccc(C(=O)O/N=C(\N)Cc2ccc(Cl)cc2Cl)cc1OC 11.8%
Cc1ccc2[nH]cc(CCNC(=O)c3ccc([N+](=O)[O-])cc3)c2c1 9.36%
Cc1cccc(NC(=S)N(CCN(C)C)C(C)c2ccco2)c1 (stereo not given) -1.81%
CC1=NNC(=O)C1CCC(=O)N/N=C\c1cccc(Cl)c1 (stereo not given) -0.56%
CCC(C(=O)OCC(=O)Nc1c(Cl)cc(Cl)cc1Cl)c1ccccc1 (stereo not given) 11.9%
Cc1cc(NC(=O)/C=C/C(=O)N(CC(=O)NC2CCCC2)c2ccc(F)cc2)no1 1.62%
O=C(c1cccc(F)c1)N1CCN(c2ccc([N+](=O)[O-])c(N3CCCCC3)c2)CC1 5.06%
O=C(O)CCn1cc(/C=C/C(=O)c2ccc(Cl)cc2)c(-c2cccc(Br)c2)n1 31.9%
O=C(COc1ccc(S(=O)(=O)N2CCCCC2)cc1)NCc1ccccn1 -4.04%
CCOc1c(CNCc2ccc(C(=O)O)cc2)cccc1OC -12%
Cc1ccc(N2CCN(/N=C/c3cccs3)CC2)cc1 -29.6%
CC1CC1C(=O)OCC(=O)c1c(N)n(C)c(=O)n(C)c1=O (stereo not given) 3.06%
NS(=O)(=O)c1ccc(CNC(=O)c2cnccn2)cc1 -9.46%

inhibition, active:
CC(=O)c1ccc(NC(=S)N(Cc2ccccc2)C(C)C2CC2)cc1 (stereo not given) 69.5%
Cc1[nH]c2ccccc2c1/C=N\NC(=O)Cn1nnc(-c2ccccc2)n1 54.8%
CO/N=C/c1ccc(N2CCN(C(=O)c3cccc(Cl)c3)CC2)c([N+](=O)[O-])c1 53.5%
O=C(Nc1cccnc1)c1cc2cc(Br)ccc2oc1=O 52.9%
Cc1ccc(N2CCN(C3=NC(=O)/C(=C\c4cccs4)S3)CC2)cc1 76.7%
O=C(N/N=C\c1cccc(Br)c1)c1ccccc1-n1cccc1 68%
C#CCSc1nnc(-c2sc3ccccc3c2Cl)o1 50.5%
CC(C)NC(=S)NN=C1CCCCCCCCCCC1 54.9%
Cn1c(N)c(C(=O)COC(=O)C23CC4CC(CC(C4)C2)C3)c(=O)n(C)c1=O 79.2%
CCN(CCCNC(=O)CCn1c(=O)[nH]c2ccsc2c1=O)c1ccccc1 64.7%
Cn1c(N)c(C(=O)COC(=O)c2cnc(Cl)c(Cl)c2)c(=O)n(C)c1=O 69%
CC(C)C[C@H](NC(=O)[C@@H]1O[C@H]1C(=O)O)C(=O)NCCCCN=C(N)N 98.8%
COc1ccc(C(=O)Nc2cc(C)ccc2NC(=O)COc2ccccc2)cc1 51.4%
COc1cc(C(=O)NCc2ccc3c(c2)cc(C)n3C)cc(OC)c1OC 65%
CC(C)Oc1ccc(CCc2n[nH]c(=S)n2Cc2ccccc2)cc1 53.5%
